Common to all, as to test: NCI-60 one-dose screen, 48 h (100 = growth as untreated, 0 = no growth, -100 = all killed)
Common to all, as to details: 10 µM unless noted

Assay [1] concerns DU-145 prostate.
For assay [2], the system named is K-562 leukemia.
The test system of assay [3] is MALME-3M melanoma.
Assay [4] relates to MDA-MB-231 breast.
The subject of assay [5] is RXF 393 renal.
The test system of assay [6] is SF-268 CNS.
Assay [7] concerns SF-295 CNS.
Assay [8] has as its system SF-539 CNS.
Assay [9] concerns UACC-257 melanoma.
The test system of assay [10] is M14 melanoma.
For assay [11], the system named is HCT-15 colon.
The test system of assay [12] is HT29 colon.
Assay [13] concerns SNB-75 CNS.
The subject of assay [14] is SNB-19 CNS.
The subject of assay [15] is U251 CNS.
For assay [16], the system named is PC-3 prostate.
The test system of assay [17] is SK-MEL-5 melanoma.
Assay [18] has as its system UACC-62 melanoma.
Assay [19] deals with LOX IMVI melanoma.
In assay [20] the test system is SK-MEL-28 melanoma.

Each structure is given as a SMILES string. The panel holds about 83,000 compounds, 20% with a hit somewhere; the sample as a whole holds those more often.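 Each cell line was grown in a 96-well plate and treated with one concentration of compound for 48 hours. Values below 10 were considered active.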 Unmarked numbers belong to inactive results. Calls of active or inactive are those of the source.

For `C=C(C)[C@@H]1CC[C@]2(C(=O)NCCNCCNCCN)CC[C@]3(C)[C@H](CC[C@@H]4[C@@]5(C)CCC(=O)C(C)(C)[C@@H]5CC[C@]43C)[C@@H]12`, the growth in assay [1] was -56.7% [100 µM] (active); in [2], -17% [100 µM] (active); in [3], -72.8% [100 µM] (active); in [4] it was -92.4% [100 µM] (active); in assay [5], -71.9% [100 µM] (active); in assay [6], -38.7% [100 µM] (active). The growth in [7] is -54.5% [100 µM] (active); in assay [8], -92.7% [100 µM] (active); in assay [9], -10.7% [100 µM] (active); in assay [10] it was -62.8% [100 µM] (active); in assay [11] it was -36.6% [100 µM] (active); in assay [12], -77.4% [100 µM] (active). Moreover, the growth is -41.5% [100 µM] (active) in assay [13]; -78.5% [100 µM] (active) in [14]; -81.8% [100 µM] (active) in assay [15]; -24.6% [100 µM] (active) in assay [16]; -86.2% [100 µM] (active) in [17]; -77.9% [100 µM] (active) in assay [18]. Moreover, the growth is -68.2% [100 µM] (active) in assay [19] and -73.9% [100 µM] (active) in assay [20].
On to `O=C1/C(=C\c2cccn2Cc2ccccc2)c2ccccc2N1c1c(Cl)cccc1Cl`, for which the growth in assay [1] was 95.2%; in assay [2] it was 87.6%; in [3], 54%; in [4], 28.9%; in [5], 68%; in assay [6], 80.6%. Further, the growth was 77.5% in assay [7]; 95.4% in assay [8]; 87.2% in assay [9]; 77% in assay [10]; 4.9% (active) in assay [11]; 52.4% in assay [12]. Besides, the growth is 59.1% in assay [13]; 79.7% in assay [14]; 74.8% in assay [15]; 51.4% in assay [16]; -5.28% (active) in assay [17]; 42% in [18]. The growth in assay [19] was 88.8%; in [20], 98.4%.
As to `CCOC(=O)c1cc(C#N)n2ncc3ccccc3c12`, the growth in assay [1] is 109%; in assay [2], 95.1%; in assay [3], 102%; in assay [4], 98.6%; in assay [5] it was 102%; in assay [6], 101%. For the same molecule, the growth in assay [7] is 103%; in assay [8] it was 89%; in [9] it was -53.6% (active); in assay [10], 93.2%; in assay [11], 94.3%; in assay [12] it was 98%. In addition, the growth in assay [13] is 72.7%; in [14], 91.8%; in assay [15] it was 93.2%; in assay [16], 92.8%; in assay [17], 98%; in [18], 91.7%. Further, the growth in assay [19] was 95.6%; in [20] it was 101%.
On to `CC1Cc2c(Cl)ncnc2N(C)c2ccc(Cl)cc21` (stereo not given), for which the growth in assay [1] is 40.9%; in assay [2], 14.7%; in assay [3], 22.6%; in assay [4] it was -39.8% (active); in assay [5], 0.883% (active); in [6] it was 18.8%. Also, the growth is 20.2% in assay [7]; 28.1% in assay [8]; 4.86% (active) in assay [9]; 11.1% in assay [10]; 6.68% (active) in assay [11]; -0.897% (active) in assay [12]. The growth in [13] was 50.1%; in [14], 25.2%; in [15] it was 18.8%; in assay [16], 13.9%; in assay [17], -86.9% (active); in assay [18], 11.8%. Also, the values for the growth in assay [19] and in [20] were -69.3% (active) and 20.6%, respectively.
`Cc1cccc(C[C@H](NC(=O)Nc2ccc(Cl)cc2F)C(=O)N[C@@H]2C(=O)N3C[C@H](O)C[C@H]3C(=O)N3CCN(C)C[C@H]3C(=O)N[C@@H](C)C(=O)N3C[C@H](C)C[C@H]3C(=O)O[C@H]2C)c1`: the growth is 36.3% in assay [1]; 24.4% in assay [2]; 42.9% in assay [3]; 22.4% in assay [4]; 81.7% in [5]; 30% in [6]. Moreover, the growth in assay [7] is 19.7%; in assay [8], 53.8%; in [9], 22.6%; in assay [10] it was 63.5%; in assay [11], 105%; in assay [12], 36%. The growth is 18.8% in assay [13]; 22.5% in assay [14]; 23.5% in [15]; 19.6% in assay [16]; 40.7% in assay [17]; 28.3% in [18]. Moreover, the results for the growth in assay [19] and in assay [20] were 40.9% and 42.4%, respectively.
For `CCCCCCCCCCCCCC[n+]1cccc(C(N)=O)c1`, the growth was 27.8% in assay [1]; 9.03% (active) in assay [2]; -33.9% (active) in [3]; -22.9% (active) in [4]; -41.4% (active) in [5]; -24.2% (active) in [6]. The growth was -30.9% (active) in assay [7]; -5.92% (active) in assay [8]; 24.3% in [9]; -38.8% (active) in assay [10]; 67.6% in [11]; 0.436% (active) in [12]. Besides, the growth in assay [13] is -57.2% (active); in assay [14], -69.4% (active); in [15], -72.7% (active); in assay [16], -29% (active); in [17], -90.9% (active); in assay [18] it was 1.18% (active). In addition, the growth was 15.7% in [19] and 28.5% in [20].
For the molecule `CC(C)c1ccc(C(=O)Nc2sc3c(c2C#N)CCC(=O)C3)cc1`, the growth in assay [1] was 43.9%; in assay [2], 1.57% (active); in [3], -41.2% (active); in assay [4], -39.6% (active); in assay [5], -38.5% (active); in assay [6] it was 26.9%. Also, the growth in assay [7] was -7.58% (active); in [8], -48.4% (active); in [9], -2.97% (active); in assay [10] it was -6.52% (active); in assay [11], -24.5% (active); in [12] it was 8.34% (active). Further, the growth was -42.1% (active) in assay [13]; 11.4% in assay [14]; 15% in [15]; 1.47% (active) in assay [16]; -62.9% (active) in assay [17]; -27.8% (active) in assay [18]. The growth in assay [19] is 16.7%; in assay [20], 22.3%.

The record behind these values is PubChem BioAssay (NCI).
